# ssDAF12 agonist: activates DAF-12 receptor from parasite S. stercoralis; HEK293 ssDAF-12/GRIP1 lit1-tk-luc reporter, luminescence; % of 3 µM dafachronic acid response; 1% of 370,000 active; activation, % at 6.8 µM;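 active = activation above the mean over all tested compounds plus 3 SD, cut at about 0.9% in these data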;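 also: 0% = DMSO-only wells and 100% = 3 µM delta7-dafachronic acid wells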
# APP 5'UTR act: APP 5'UTR luciferase reporter activation; SH-SY5Y APP 5'UTR luciferase reporter, luminescence; zero percent = DMSO vehicle wells; activation, % at 2 µM; 1% of 190,000 active; AID 1276;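 active = activation above a set limit, based on mean plus 3 SD of controls, cut at about 140% in these data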
# hcDAF-12 act: H. contortus DAF-12 activation, primary screen. HEK293 hcDAF-12 lit1-tk-luc reporter, luminescence; 0% DMSO, 100% Δ7-dafachronic acid. activation, % at 6.8 µM. 1.4% of 370,000 active;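 active = activation above the mean of all tested compounds plus 3 SD, cut at about 5.5% in these data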;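 also: 100% = response to 3 µM Δ7-dafachronic acid high control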
# NF-kB expr up: compounds increasing NF-kB expression in human neuronal cells. NF-kB reporter expression; stronger effect = higher value. fold change at 12.5 µM. 1.6% of 190,000 active; in the data active = fold change above about 3.3
# hgDAF-12 ag: activates the H. glycines DAF-12 receptor ligand-binding domain. HEK293 GAL4-hgDAF12 UAS-luciferase reporter, agonist luminescence; normalized to butyrate control. activation, % at 6.8 µM. 1.8% of 370,000 active;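 active = activation above a cutoff set at the mean of all screened compounds plus 3 SD, cut at about 10% in these data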;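 also: 0% = DMSO wells and 100% = sodium butyrate wells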
# The depositor's hits bear a star; · = not tested or not shown. Shown are actives, neighbours in structure and some others; about 3.4% of the full set was active somewhere.
SMILES,ssDAF12 agonist,APP 5'UTR act,hcDAF-12 act,NF-kB expr up,hgDAF-12 ag
O=C(O)c1ccc(Oc2cccc([N+](=O)[O-])c2)cc1C(=O)O,-1,2,-1,4.3*,0
CCOC(=O)C(c1nc2ccccc2[nH]1)n1c(-c2ccccn2)nc2ccccc21 (centres undefined),0,·,6.5*,·,8
CC(C)(C)C(=O)NC1CCCCN(Cc2cccc(Cl)c2)C1=O (centres undefined),-1,·,-3,·,-4
Cc1cccc(NC(=O)Nc2cnccn2)c1,-1,-3,-2,1.3,-2
O=C(c1ccccc1)c1ccc(N2CCCC2)cc1,0,46,2,1.9,12*
CN1CCN(Cc2cc(COCc3ccccc3)c3cccnc3c2O)CC1,-1,-72,-3,5.3*,-7
COc1ccc(NC(=O)c2csc3c2CCCC3)cc1,·,159*,·,7.3*,·
COc1ccccc1-c1ccc(OCCCN2CCC(C(O)(c3ccccc3)c3ccccc3)CC2)cc1,-1,·,-2,·,0
COc1ccc(C2=NN3C(C2)c2ccccc2OC3c2cccs2)cc1 (centres undefined),0,155*,7.9*,3.8*,23*
Cc1ccc(NC(=O)Nc2cccs2)cc1,0,95,5,2.2,11*
N/C(=N\OC(=O)c1ccc(Cl)cc1)c1ccccn1,-1,185*,5,3.5*,-2
COCc1cccc(-c2cc(C(=O)OC)c3n(c2=O)CCC3)c1,-1,·,-1,·,-1
COc1ccc(S[C@]2(C(=O)N3CCOCC3)CC(=O)N(S(=O)(=O)c3ccc(F)cc3)[C@@H]2c2ccc(OC)cc2)cc1,-1,·,0,·,-1
CCn1c(SCC(=O)Nc2ccc(-c3nc4ccc(C)cc4s3)cc2)nnc1-c1ccccc1,·,110,·,1.6,·
CC1(C)CC(=O)C=C(c2ccc(COC(=O)/C=C/c3ccccc3)cc2)C1=O,-1,·,0,·,3
Cn1c2c(c(=O)n(C)c1=O)C(c1ccccc1Cl)CC(=O)N2 (centres undefined),-1,-9,5.8*,1.5,-2
O=C1CN(c2ccccc2)C(=S)N1C(=O)c1ccc(Br)cc1,1,·,4,·,14*
O=C(NC1=NCCS1)c1ccc(OCC2CCCO2)cc1 (centres undefined),0,85,4,2.4,7
Cc1c(/C=N/NC(=O)c2cccnc2)c2ccccc2n1Cc1ccccc1,-1,6,-1,1.4,-1
COc1cccc(/C=C/C(=O)OCC(=O)c2ccccc2)c1OC,0,·,6.1*,·,13*
COC(=O)C1CN(Cc2ccc(C)cc2)CCS(=O)(=O)N1Cc1cn(Cc2ccc(C)cc2)nn1 (centres undefined),-2,·,-2,·,0
CCC[C@H]1[C@@H](OC(=O)N2CCCC2)CC[C@@]23CCCN2C(=O)CCC[C@@H]13,-1,·,-2,·,3
COc1cccc(NC(=O)c2cccc(OC)c2OC)c1,0,57,0,2.7,12*
COC(=O)[C@]12C[C@H](CC(=O)NCCc3ccccc3OC)C(=O)N(Cc3cccc4ccccc34)C1=C[C@H](C(C)C)O[C@@H]2C1CC1,-2,·,-1,·,-3
Cc1cccc2nc(CSc3ccccc3N)cn12,1,132,4,4.6*,8
SMILES,ssDAF12 agonist,APP 5'UTR act,hcDAF-12 act,NF-kB expr up,hgDAF-12 ag
Cc1cccc(NC(=O)c2ccoc2C)n1,-1,16,2,1.3,0
O=[N+]([O-])c1ccc(-c2nc(=S)c3c(o2)CCCC3)cc1,0,16,-1,1.3,1
Cc1cccc(N=NC(=S)NNc2cccc(C)c2)c1,0,·,6.1*,·,9
Cc1cccc(NC(=O)c2ccc3nccnc3c2)n1,-1,·,0,·,3
Cc1nn(-c2ccccc2)c(N)c1-c1ccccc1,1.0*,7,5,2.6,9
Cc1ccc(NC(=O)c2snc3ccc(Cl)cc23)cc1C,0,92,6.0*,1.7,10
COC(=O)[C@]12C[C@H](CC(=O)NCCc3ccccc3OC)C(=O)N(Cc3ccc4c(c3)OCO4)C1=C[C@H](C(C)C)O[C@@H]2C1CC1,-1,·,-4,·,-1
Cc1c(C(=O)Nc2cc(F)cc(F)c2)cnn1-c1ccccc1,1,·,0,·,9
Cc1ccc(CN2CCCCC(NC(=O)Nc3ccccc3-c3ccccc3)C2=O)cc1 (centres undefined),-1,·,-2,·,-3
Cc1ccc(-c2nnc(NC(=O)COc3ccc(F)cc3Cl)o2)cc1C,-1,·,-1,·,2
CCC(=O)Nc1ccc(-c2nnc(-c3ccccc3)o2)cc1,1,210*,2,1,10*
CCOc1ccc(NC(=O)C(Cc2ccccc2)N2C(=O)c3cccc4cccc(c34)C2=O)cc1 (centres undefined),1,-2,6.0*,1.1,-2
COC(=O)c1ccc2c(C3(c4c[nH]c5ccccc45)CCN(C(=O)OC(C)(C)C)CC3)c[nH]c2c1,0,·,4,·,9
Cc1ccccc1N=C1NC(=O)/C(=C/c2cccnc2)S1,1.9*,·,4,·,1
O=C(NC(Cc1c[nH]c2ccccc12)C(=O)O)/C(=C/c1ccc(F)cc1)NC(=O)c1ccccc1 (centres undefined),0.9*,·,5,·,2
CC(=O)N(C)Cc1ccc(C(=O)CCl)cc1,-2,-2,-1,3.8*,8
O=c1cc(-c2ccc(O)cc2)oc2ccccc12,-1,39,1,2.6,9
Cc1ccc(OCc2nnc(N)s2)cc1,-1,46,2,1.7,11*
Cc1cc(OCC(=O)N2CCCCCC2)ccc1[N+](=O)[O-],1,57,0,1.8,12*
COC(=O)[C@H](C(C)C)N(Cc1cn(Cc2ccccc2)nn1)S(=O)(=O)c1ccccc1Br,-1,·,-1,·,-1
COc1cc(C2NC(=O)NC(c3ccccc3)=C2C(C)=O)c(Cl)cc1OCC(=O)O (centres undefined),-1,199*,-1,1.4,3
Cc1ccc(-n2c(SCC(=O)Nc3ccc(S(=O)(=O)Nc4cc(C)nc(C)n4)cc3)nnc2-c2cccs2)cc1,-1,·,2,·,-2
COc1ccc2c(c1OC)C(=O)OC2Nc1nc(-c2cc3cc(Br)ccc3oc2=O)cs1 (centres undefined),-1,·,1,·,11*
CCOC(=O)N1CCN(C(=O)C[C@H]2C[C@@]3(C(=O)OC)C(=C[C@H](C4CCCC4)O[C@@H]3C)N(CCc3ccc(OC)c(OC)c3)C2=O)CC1,-1,·,-3,·,-3
COC(=O)c1ccc2nc(NC(=O)C3CC3)sc2c1,-1,·,0,·,9
SMILES,ssDAF12 agonist,APP 5'UTR act,hcDAF-12 act,NF-kB expr up,hgDAF-12 ag
O=C1NC(=O)/C(=C/c2ccc(O)cc2)S1,-1,17,0,1.9,14*
COc1ccc(CCN(Cc2cccs2)S(=O)(=O)c2ccccc2)cc1OC,-1,·,-4,·,-2
Fc1cccc(NCc2cn3ccccc3n2)c1,1,110,4,4.2*,11*
C[C@H]1[C@@H](OC(=O)Nc2ccc(Br)cc2)CC[C@@]23CCCN2C(=O)CCC[C@@H]13,-2,·,-2,·,-2
COc1cc(C)ccc1OCc1cc(C(=O)N2CCN(C3CCCCC3)CC2)no1,0,·,3,·,11*
CCn1cc(C(=O)N2CCc3ccccc32)c(=O)c2cc(S(=O)(=O)N(C)C3CCCCC3)ccc21,-1,17,-2,0.36,0
O=S1(=O)c2c(cccc2N2CC[C@H](O)C2)OCCCN1C1CC1,-1,·,0,·,2
CCN(Cc1cn(CC2CCCCC2)nn1)S(=O)(=O)c1ccccc1Br,-1,·,-3,·,2
NC(=O)Cc1cccc(C(=O)c2ccccc2)c1N,-1,·,-2,·,-3

# Screens (PubChem BioAssay)
